LRH-1 inv ag = LRH-1 (NR5A2) inverse agonists, primary screen, cell-based, luminescence, HEK293T, StAR-luciferase reporter. Nuclear receptor subfamily 5 group A member 2 (Homo sapiens), O00482. LRH-1 transfected, 24 h. inhibition, % at 3.6 µM. 360,000 tested, 0.13% active. AID 602396, 2012;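 active means inhibition above the mean inhibition of all tested compounds plus 3 SD, cut at about 73% in these data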
SRC3 inh = SRC3 coactivator transcriptional activity inhibitors, primary screen, cell-based, luminescence; Nuclear receptor coactivator 3 (Homo sapiens), Q9Y6Q9; HEK293 GAL4-SRC3 luciferase reporter; inhibition, % at 3.6 µM; 360,000 tested, 0.17% active; AID 588352, 2011;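 active means inhibition above a per-campaign cutoff, the mean of all compounds plus 3 SD, cut at about 60% in these data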;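 further: higher means less SRC3-driven luciferase light from the GAL4 reporter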
SRC1 inh = SRC1 coactivator transcriptional activity inhibitors, primary screen, cell-based, luminescence; inhibition, % at 3.6 µM; Nuclear receptor coactivator 1 (Homo sapiens), Q15788; HEK293 GAL4-SRC1 luciferase reporter; 360,000 tested, 0.12% active;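 active means inhibition above the campaign mean plus 3 SD, with each screening campaign given its own cutoff, cut at about 60% in these data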
NR2F2 inh = NR2F2 transcriptional activity inhibitors, primary screen, cell-based, luciferase reporter, HEK293T, luminescence; COUP transcription factor 2 (Homo sapiens), P24468; HEK293T NGFI-A luciferase reporter; inhibition, % at 8.6 µM; 370,000 tested, 0.7% active; AID 686940, 2013;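 active means inhibition above a per-plate cutoff, mean inhibition of test wells between control levels plus 3 SD, cut at about 38% in these data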;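 further: cells cotransfected with COUP-TFII expression vector driving the NGFI-A reporter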
SRC2 inh = inhibition of GAL4-SRC2 driven luciferase reporter, primary screen, SRC2 inhibitor project, cell-based, luminescence | Nuclear receptor coactivator 2 (Homo sapiens), Q15596 | HEK293 GAL4-SRC2 luciferase reporter | inhibition, % at 9 µM | 370,000 tested, 0.17% active;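 active means inhibition above the mean inhibition of all tested compounds plus 3 SD, set per campaign, cut at about 52% in these data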
GalR3 antag = GalR3 antagonists in HEK293 cells, primary screen, cell-based, fluorescence readout; Galanin receptor type 3 (Homo sapiens), O60755; HEK293 GalR3-CNG cAMP membrane potential fluorescence; galR3 body fused to GalR1 C-terminus; inhibition, % at 3 µM; 360,000 tested, 0.44% active; AID 651719, 2012;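 active means inhibition above the screen-wide average plus 3 SD, cut at about 13% in these data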;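 further: forskolin and galanin both at EC90 stimulate the cells; cAMP rise reported by CNG channel membrane potential dye signal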
VP16 Luc counter = Gal4-VP16 luciferase reporter inhibitors, counter-screen for COUP-TFII antagonist project, cell-based, luminescence, HEK293; shares compounds with NR2F2 inh; inhibition, % at 8.5 µM; 2,500 tested, 25% active; AID 687007, 2013; in the data active means inhibition above about 13%
NR2F2 inh conf = NR2F2 transcriptional activity inhibitors, confirmation, cell-based, luciferase reporter, HEK293, triplicate; shares compounds with NR2F2 inh; inhibition, % at 8.5 µM; HEK293 NGFI-A luciferase reporter, luminescence; 2,500 tested, 45% active;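 active means mean inhibition over three repeats above a set limit taken from the earlier primary screen, cut at about 38% in these data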
Numbers stand for hits; – = inactive; · = no result shown. An excerpt weighted towards active compounds, which were near 1.1% of everything screened.

SMILES	LRH-1 inv ag	SRC3 inh	SRC1 inh	NR2F2 inh	SRC2 inh	GalR3 antag	VP16 Luc counter	NR2F2 inh conf
CC(=C/c1ccccc1)/C=N/N1CCN(Cc2ccc(C)cc2)CC1	–	–	–	–	–	–	·	·
CC(C)(C)c1ccc(C(=O)Nc2ccc(CC(=O)O)cc2)o1	–	–	–	94.7	87.1	–	84.3	90.5
COc1ccc(C(=O)Nc2ccc(N3CCN(Cc4ccccc4)CC3)cc2)cc1	–	–	–	–	–	–	·	·
O=c1cccc2c1c1cc[nH]c3ccc(=O)n2c31	–	–	–	45	–	–	–	–
CN1CCN(C(=O)c2ccc(CNS(=O)(=O)c3ccc(F)c(Cl)c3)cc2)CC1	–	–	–	–	–	–	·	·
CCOC(=O)N1CCC(NC(=O)c2ccc3c(c2)N(C)C(=O)/C(=C/c2cccc(OC)c2)S3)CC1	–	–	–	40	–	–	–	53
N=c1c2c(n(Cc3ccc(F)cc3)c3c1CCC3)CCCC2	–	–	–	39	–	–	–	–
CC(C)(C)c1ccc(-n2ncc3c2CCCC3NC(=O)CN2CCCC2=O)cc1 (stereo not drawn)	–	–	–	43	–	–	–	–
O=c1[nH]c(=O)n(C2CC(O)C(CO)O2)cc1I (stereo not drawn)	–	–	–	–	–	–	·	·
CC(C)[C@H](NC(=O)[C@@H]1CSC2c3ccccc3C(=O)N21)C(=O)NC1CCCC1 (stereo partly drawn)	–	–	–	–	–	–	·	·
Cc1c(NC(=O)COC(=O)C23CC4CC(CC(O)(C4)C2)C3)c(=O)n(-c2ccccc2)n1C	–	–	–	45	–	–	–	–
Cc1cc(=O)[nH]c(N/N=C/c2ccccn2)n1	–	–	–	–	–	–	·	·
O=S(=O)(c1ccc(F)c(F)c1F)N1CCN(c2ncnc3sccc23)CC1	–	–	–	40.3	–	–	–	–
O=C(CCl)Nc1cc(SCC(O)CO)cc([N+](=O)[O-])c1 (stereo not drawn)	87	70	–	69	69	–	28	73
CCN(CC)c1ccc(NC(=S)NCC2CCCO2)cc1 (stereo not drawn)	–	–	–	–	–	–	·	·
CN(CC(=O)Nc1ccc(F)c(F)c1)S(=O)(=O)c1cccs1	–	–	–	–	–	–	·	·
C=CCn1c(O)c(N=NC(=S)Nc2ccccc2F)c2cc(S(=O)(=O)N3CCOCC3)ccc21	–	–	–	49	–	–	–	–
COCCN1CCN(c2cc(-c3ccccc3)nc3cc(-c4cccc(F)c4)nn23)CC1	–	–	–	47	–	–	–	–
O=C(Nc1cccc(O)c1)c1cc(-c2ccc3c(c2)OCO3)on1	–	–	–	43	–	–	–	–
CC1=CC(C)(C)NC(=S)N1c1ccc([N+](=O)[O-])cc1	–	–	–	–	–	–	·	·
CC1CC(=O)NN=C1c1cccs1 (stereo not drawn)	–	–	–	–	–	–	·	·
COc1ccc(CN2CCN(C(=O)c3ccc(S(=O)(=O)NCc4ccco4)cc3)CC2)cc1	–	–	–	45.2	–	–	–	–
CCOC(=O)[C@@]12CCCC=C1N(CCc1ccc(Cl)cc1)C(=O)[C@H]2CC(=O)N1CCN(C(=O)c2ccco2)CC1	·	·	·	39	–	·	–	–
CCCn1nc(C(=O)Nc2ccc3nc(N4CCOCC4)sc3c2)ccc1=O	–	–	–	43.2	–	–	–	–
Cc1nc(C)c(-c2ccc(SCC(=O)Nc3cccc(F)c3)nn2)s1	–	–	–	47	–	–	–	–
SMILES	LRH-1 inv ag	SRC3 inh	SRC1 inh	NR2F2 inh	SRC2 inh	GalR3 antag	VP16 Luc counter	NR2F2 inh conf
COCc1c(C(=O)N2CCN(Cc3c(F)cccc3Cl)CC2)oc2ccccc12	–	–	–	–	–	–	·	·
Cc1ccc(C(=O)NCC(=O)OCCCn2c(=O)[nH]c3ccccc32)cc1	–	–	–	–	–	–	·	·
COc1ccccc1C(=O)Nc1nc2ccccc2[nH]1	84	80	84	98	94	–	87	100
COc1cc(NC(=O)c2cccc3c(-c4cccnc4)coc23)cc(OC)c1OC	–	–	–	52.0	–	–	–	–
Nc1ccc(Oc2cccc(Oc3ccc(N)cc3)c2)cc1	–	–	–	77	86	–	77	74
O=C(NCCNc1ccnc2cc(Cl)ccc12)c1ccccc1F	–	–	–	55	–	–	–	–
CN(C(=O)COC(=O)c1ccc(C#N)cc1)c1ccccc1	–	–	–	–	–	–	·	·
COc1ccc(-c2noc(N3CCCC(C(=O)Nc4ccccc4F)C3)n2)cc1 (stereo not drawn)	–	–	–	–	–	·	·	·
O=C(C1=C[C@H](c2ccccc2)C[C@H](OCCCCO)O1)N1CCN(Cc2ccccc2)CC1	–	–	–	–	–	–	·	·
O=C(CCc1nnc(Cc2ccc(-c3ccccc3)cc2)o1)NCCc1ccccn1	–	–	–	–	–	–	·	·
CC(C)(C)NCC(=Cc1ccccc1)C(=O)c1ccccc1	82	–	–	72	68	–	48	80
COc1ccc(Cn2c(-c3ccc(C)cc3)c[n+]3ccccc23)cc1	73.1	–	61.2	51.8	–	–	–	40.0
CCOC(=O)C1(CC/C(C)=N\NC(N)=O)CC(C)OC1=O (stereo not drawn)	–	–	–	–	–	–	·	·
CCCCCCCCN1C(=O)[C@@H](CC(=O)N2CCN(C(=O)c3ccco3)CC2)C[C@@]2(C(=O)OC)C1=C[C@H](C1CCCC1)O[C@@H]2C	·	·	·	–	–	–	·	·
CC(C)C(=O)N1CCN(c2ccc(NC(=O)COc3ccccc3[N+](=O)[O-])cc2)CC1	–	–	–	50	–	–	–	–
COc1cc(-c2cnc3c(NC=O)cc(-c4cccc(C(F)(F)F)c4)cn23)cc(OC)c1OC	–	–	–	41	–	–	–	–
COc1ccc(CCNC(=O)c2c(N)[nH]c(C(=O)c3ccccc3)c2-c2ccc(N(C)C)cc2)cc1	·	·	·	44	·	·	–	–
O=C(Nc1cccc(S(=O)(=O)Nc2ccccc2Cl)c1)c1ccc(Cl)nc1	–	–	–	47	–	–	–	40
CN(C)c1ncnc2c1ncn2C1OC(CO)C(O)C1O (stereo not drawn)	–	–	–	–	–	–	·	·
O=Nc1ccc(O)c2ncccc12	–	–	–	53.5	–	–	–	40.6
O=c1c2ccccc2nc2c3ccccc3cnn12	–	–	–	–	–	–	·	·
CNS(=O)(=O)c1cccc(C(=O)OCC(=O)NCCCc2ccccc2)c1	–	–	–	–	–	–	·	·
